High-throughput results as filed in PubChem.
SRC1 TRFRET art – TR-FRET artefact, counter-screen to PPARgamma/SRC-1 agonist assay. AID 1051. 99,000 tested, 0.34% active. TR-FRET detection artefact counter-screen, emission ratio; active compounds read high. TR-FRET ratio at 8 µM; in the data active means TR-FRET ratio above about 2300
PPARg SRC-1 ag – promotes SRC-1 coactivator recruitment by human PPARgamma | P37231 | PPARgamma-SRC-1 coactivator recruitment biochemical assay | activation, % at 8 µM | 200,000 tested, 0.41% active | AID 631; in the data active means activation above about 19%;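 further: 0% = DMSO and 100% = reference agonist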
Target sequence (P37231 whole entry, looked up): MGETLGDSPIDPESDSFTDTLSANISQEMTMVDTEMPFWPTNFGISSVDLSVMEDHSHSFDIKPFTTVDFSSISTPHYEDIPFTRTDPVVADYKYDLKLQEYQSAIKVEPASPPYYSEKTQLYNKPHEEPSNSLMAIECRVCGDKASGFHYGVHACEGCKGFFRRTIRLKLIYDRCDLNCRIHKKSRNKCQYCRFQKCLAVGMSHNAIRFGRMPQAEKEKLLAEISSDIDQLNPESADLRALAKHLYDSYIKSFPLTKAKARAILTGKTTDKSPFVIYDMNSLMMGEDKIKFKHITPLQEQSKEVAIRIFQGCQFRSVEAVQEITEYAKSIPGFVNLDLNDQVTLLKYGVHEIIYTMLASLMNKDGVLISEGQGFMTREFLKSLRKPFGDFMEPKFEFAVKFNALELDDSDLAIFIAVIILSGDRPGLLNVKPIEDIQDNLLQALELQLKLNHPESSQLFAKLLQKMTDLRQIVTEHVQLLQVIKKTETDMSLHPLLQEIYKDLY
PPARg SRC3 recr – promotes SRC-3 coactivator recruitment by human PPARgamma; P37231; biochemical PPARgamma/SRC-3 coactivator recruitment assay; activation, % at 8 µM; 200,000 tested, 0.26% active; AID 731; in the data active means activation above about 23%;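 further: 0% = DMSO and 100% = reference agonist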
TR-FRET SRC-2 ct – TR-FRET artefact, counter-screen to PPARgamma/SRC-2 agonist assay | active compounds read high | AID 1049 | TR-FRET ratio at 8 µM | 200,000 tested, 0.4% active
PPARg SRC2 recr – PPARgamma-driven SRC-2 recruitment agonism. P37231. PPARgamma LBD-SRC-2 recruitment, biochemical. activation, % at 8 µM. 200,000 tested, 0.34% active. AID 1032; in the data active means activation above about 22%;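 further: 0% = vehicle and 100% = reference agonist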
SRC3 TRFRET art – counter-screen for PPARgamma SRC-3 recruitment agonists: TR-FRET artefact | PPARgamma/SRC-3 format; active compounds read high | TR-FRET ratio at 8 µM | 99,000 tested, 0.39% active | AID 1048
* = called active by the depositor; · = no result given. The list is not random: actives were taken first. Their share in the collection is about 0.84%. Unless noted, no stated cut-off is given here; in the data, active means TR-FRET ratio above about 2000; inactive means the rest.

SMILES | SRC1 TRFRET art | PPARg SRC-1 ag | PPARg SRC3 recr | TR-FRET SRC-2 ct | PPARg SRC2 recr | SRC3 TRFRET art
CCOC(=O)c1c(NC(=O)CSc2c[nH]c3ccccc23)sc2c1CCC2 | 1826 | 5 | 1 | 1481 | -1 | 4916*
COc1ccccc1C(=O)Nc1cccc(-c2cn3ccsc3n2)c1 | · | 3 | 28* | 1580 | 6 | ·
COC(=O)c1nnn(-c2ccccc2)c1N | · | -1 | 1 | 1453 | 1 | ·
CCN1/C(=C/c2ccc3cc(C)ccc3[n+]2C)Sc2ccc3sccc3c21 | 3458* | 96* | 46* | 2435* | 53* | 2512*
COc1ccc2nc(SCC(=O)N3CCN(c4ccc(F)cc4)CC3)c(C#N)cc2c1 | · | 12 | 7 | 2728* | 13 | ·
COc1ccc(C2CC(c3ccccc3)=NN2C(=S)Nc2ccccc2)cc1 (stereo not drawn) | 2274 | 14 | 14 | 2014* | 22 | 2233*
CCN(C(=O)COC(=O)c1cc(-c2ccccc2)nc2ccc(Br)cc12)C1CCS(=O)(=O)C1 (stereo not drawn) | 2327* | 16 | 10 | 1887 | 4 | 2241*
N#Cc1c(-c2ccccc2)nc(SCC(=O)Nc2ccccc2)[nH]c1=O | 2166 | 17 | 5 | 1703 | 6 | 1873
COc1ccc2[nH]c3c(Cl)ncnc3c2c1 | 1758 | 1 | 2 | 1577 | 0 | 1712
Nc1c(CO)nnn1-c1ccccc1 | 1816 | 5 | 1 | 1660 | 1 | 1504
CCOc1ccc(-n2c3nc4ccccc4nc3c3c(=O)n(Cc4ccco4)cnc32)cc1 | · | 45* | 84* | 1566 | 7 | ·
CCOC(=O)CS(=O)(=O)c1ccc(O)cc1 | 1801 | 21* | 3 | 1582 | 0 | 1704
Cc1ccc(S(=O)(=O)c2cn(Cc3ccc(F)cc3)c3cc4c(cc3c2=O)OCO4)cc1 | 2093 | -10 | 0 | 1947 | -7 | 2414*
CC(C)(C)C1CCc2c(sc(NC(=O)CSc3nnc(-c4ccccc4)o3)c2C#N)C1 (stereo not drawn) | 2157 | 3 | 4 | 1982* | -2 | 1823
O=C(Nc1cccnc1)c1cc(-c2ccc(F)cc2)on1 | 1836 | -6 | 1 | 1430 | -5 | 1821
Cc1[nH]c(=O)[nH]c(=O)c1NS(=O)(=O)c1ccccc1 | 1660 | 3 | -6 | 1577 | 0 | 1470
CCOC(=O)c1c(NC(=O)CSc2c[nH]c3ccccc23)sc2c1CCCC2 | 1766 | -5 | 1 | 1640 | -14 | 4458*
Clc1ccc(-c2ccc(C=Nc3ccc(N4CCOCC4)cc3)o2)c(Cl)c1 | 2177 | 7 | 2 | 2149* | 13 | 1761
COc1ccc(CCNC2CCN(C)CC2)cc1OC | · | 4 | 4 | 1623 | 3 | ·
O=C(CSc1nnc(-c2ccc(F)cc2)c2ccccc12)Nc1cccc(Cl)c1 | 2670* | 4 | 5 | 2527* | 4 | 3308*
COc1cccc(NC(=S)N2CCN(Cc3ccccc3)CC2)c1 | 1680 | -3 | 1 | 1603 | 6 | 1538
CCOC(=O)C1=C(C)OC(N)=C(C#N)C1c1cc2c(cc1[N+](=O)[O-])OCO2 (stereo not drawn) | 1761 | 11 | 6 | 1707 | 6 | 1756
Cc1ccc(NC2=NCC(=O)N2Cc2ccc3c(c2)OCO3)cc1 | 1762 | 3 | 1 | 1546 | 9 | 1515
CNC(=S)N1N=C(c2ccccc2)CC1c1ccc(OC)c(OC)c1 (stereo not drawn) | 2320* | 16 | 7 | 1694 | 15 | 1736
NS(=O)(=O)c1ccc(CNC(=S)Nc2ccc(F)c(Cl)c2)cc1 | 1672 | 2 | -1 | 1378 | 5 | 1772
SMILES | SRC1 TRFRET art | PPARg SRC-1 ag | PPARg SRC3 recr | TR-FRET SRC-2 ct | PPARg SRC2 recr | SRC3 TRFRET art
Cc1cccc(NC(=O)COC(=O)c2cc3ccccc3oc2=O)c1 | 1673 | -1 | 4 | 1546 | 6 | 1782
CCC(C)NC(=O)Cc1c(OC)ccc2cc(Br)ccc12 (stereo not drawn) | 2168 | 19 | 8 | 2014* | 14 | 1936
CCNC(=O)c1ccccc1SCc1ccccc1 | 1740 | -3 | 1 | 1479 | 2 | 1473
COc1ccc(N(Cc2nnc3n2CCCCC3)C(=O)Nc2ccccc2)cc1 | 1545 | -4 | 1 | 1368 | 4 | 1526
CCCCc1c(O)nc(SCC(=O)NCCc2ccc(OC)c(OC)c2)[nH]c1=O | · | 5 | 10 | 1556 | 3 | ·
CCc1ccc(OCC(=O)NNC(=O)CSc2ncnc3sc(C)c(C)c23)cc1 | · | 54* | 19 | 1696 | 11 | ·
COc1ccccc1C(=O)C1CCCN(C(=O)CSc2ccccn2)C1 (stereo not drawn) | 1966 | 4 | 3 | 1688 | 24* | 1487
COc1ccc(-c2nc(-c3ccc(NC(=O)c4ccc(Br)o4)cc3)no2)cc1OC | · | 11 | 30* | 1699 | 8 | ·
Cc1ccc(NC(=O)NC(=O)N(C(C)C)S(=O)(=O)c2ccc(C)cc2)cc1 | 1711 | 0 | -3 | 1551 | 3 | 1358
CN1CCc2c(sc3c2C(=O)NC(c2ccc(-c4cccc(Cl)c4)o2)N3)C1 (stereo not drawn) | 2385* | 17 | 8 | 1595 | 8 | 1691
COc1ccccc1-c1cc(-c2ccccc2)nc(SC(C(N)=O)c2ccccc2)c1C#N (stereo not drawn) | · | 8 | -1 | 3201* | 7 | ·
Cc1ccccc1NC(=O)Nc1nnc(Cc2ccc([N+](=O)[O-])cc2)s1 | 1602 | -8 | 2 | 1475 | -5 | 1300
COc1cccc(/C=c2/s/c(=C(\C#N)C(=O)N3CCOCC3)n(-c3ccccc3)c2=O)c1 | · | 6 | 48* | 1688 | 4 | ·
CCOC(=O)c1c(C)[nH]c(C)c1C(=O)CSc1nc2ccccc2c(=O)n1-c1ccc(CC)cc1 | 1883 | 3 | 2 | 1617 | 6 | 1640
CC(NC(=S)Nc1ccc(S(=O)(=O)N2CCOCC2)cc1)C1CC2CCC1C2 (stereo not drawn) | 2010 | 8 | 3 | 1556 | 6 | 1719
O=C(C1CCCN(S(=O)(=O)c2ccc(F)cc2)C1)N(Cc1cccs1)C1CC1 (stereo not drawn) | 2408* | 7 | 2 | 1524 | 12 | 1816
Cc1cnc(N)c2c(=O)oc3ccccc3c12 | · | 1 | 7 | 2018* | 5 | ·
O=S(=O)(c1ccccc1Cl)N1CCC(O)(c2cccnc2)CC1 | 1581 | -8 | -5 | 1428 | 0 | 1639
CCOc1ccc(CCNC(=O)CSc2nn(-c3ccc(C)c(Cl)c3)c(=S)s2)cc1OCC | 2577* | 30* | 1 | 1407 | 3 | 1533
Cc1ccc(OCCNS(=O)(=O)c2ccc(N3CCCC3=O)cc2)cc1C | · | -4 | -3 | 1525 | -5 | ·
Cc1ccc(NS(=O)(=O)c2ccc(OCC(=O)NCc3cccnc3)cc2)cc1 | 1921 | 2 | 4 | 1614 | 27* | 1701
O=C(CSc1ccccn1)Nc1nc2ccc(Br)cc2s1 | · | 2 | 6 | 1722 | 0 | ·
Cn1c(SCC(=O)Nc2cccc(Br)c2)nnc1-c1cc2ccccc2o1 | · | 31* | 4 | 1713 | -6 | ·
Cc1ccc2cc(C#N)c(N3CCCN(C(=O)C4CCCO4)CC3)nc2c1 (stereo not drawn) | · | -2 | -4 | 1481 | 1 | ·
CCN1CCC2(CC1)N=C(c1ccc(F)cc1)C(=S)N2 | 1797 | 6 | 3 | 1979* | 14 | 1803
COc1ccc(/C(C)=N/N=C2/NC(=O)CC(C(=O)O)S2)cc1 (stereo not drawn) | 1477 | -8 | -1 | 1565 | -3 | 1614
